Measurements taken from ChEMBL document CHEMBL3988442, “University of Dundee, Small-Polar-MMV Screening Library” (2021).
About 13,000 (27%) of roughly 48,000 compounds showed an effect of 50% or more. The list shows a part of the results.

System: Wolbachia pipientis
Experiment: Anti-Wolbachia Cell-Based Screen
Type: functional
Parameters: scale not given: in the data most compounds retested in dose-response had high values
Settings: 5 µM

Row | SMILES | Percent Effect [%]
1 | O=C(c1cc(-c2ccccc2)nc2onc(C3CC3)c12)N1CC[C@H](O)C1 | -0.1163
2 | COc1ccc(CN2CCN(C3CCc4ccccc4C3)CC2)cc1O (stereo not drawn) | 105.5
3 | CC(=O)N1CCCCC1c1nc2c(c(N3CCCCC3)n1)CN(C)CC2 (stereo not drawn) | -9.745
4 | Cc1csc(CN(C)S(=O)(=O)c2ccc(C)c(N(C)C)c2)n1 | 11.95
5 | Cc1cccc(-c2noc(CN3CCC(N4CCNC4=O)CC3)n2)c1 | 0.5199
6 | Cn1cnc2c1C(COCc1cccnc1)N(Cc1nccs1)CC2.O=C(O)C(F)(F)F.O=C(O)C(F)(F)F.O=C(O)C(F)(F)F (stereo not drawn) | 0.7375
7 | CNC(=O)c1cc2c(nc1NCC(C)C)CCN(CCOC)CC2.O=C(O)C(F)(F)F.O=C(O)C(F)(F)F | 1.626
8 | Cc1ccc(NC(=O)c2n[nH]c(-n3cnnc3)n2)cc1C | 9.368
9 | Cc1c(C(=O)NC2(C#N)CCSC2)nnn1-c1ccccc1Cl (stereo not drawn) | 1.619
10 | CC(C)n1cnc(C2CN(C)c3ccc(C(=O)NCC4CC4)cc32)n1 (stereo not drawn) | -10.28
11 | Cc1ccccc1C(=O)Nc1cnn(CC(=O)NC2CCCC2)c1 | -2.578
12 | Cc1ccc(NC2(C(=O)NCCCc3c(C)n[nH]c3C)CCCC2)cc1 | 12.56
13 | COC(=O)C(CNC(=O)Nc1nncs1)Cc1ccc(F)cc1 (stereo not drawn) | 5.054
14 | CCc1nc(C2CCCN2Cc2nc(Cc3ccccc3)no2)no1 (stereo not drawn) | -2.634
15 | Cn1nc(CNC(=O)CC#N)c2c1CN(C(N)=O)CC2 | 9.409
16 | CSCC(C)(O)CNc1cccc(F)c1C(C)=O (stereo not drawn) | 5.644
17 | Cc1nc(C)n(CC2CCCN(Cc3noc(C)n3)C2)n1 (stereo not drawn) | 96.94
18 | CO[C@@H]1CCN(Cc2nccn2C)[C@H]1Cc1cccnc1.O=C(O)C(F)(F)F.O=C(O)C(F)(F)F | 5.954
19 | Cc1occc1C(=O)N1CCCC1c1ccc(C(=O)N2CCOCC2)s1 (stereo not drawn) | 1.721
20 | c1cc(-c2n[nH]c(CNc3nnc(C4CC4)o3)n2)ccn1 | -23.66
21 | Cc1ccc(N2CCCc3sc(C(=O)NCc4cccnc4)nc32)nn1 | 10.28
22 | O=C(NCCNc1ncccn1)C1CCN(C(=O)NC2CC2)CC1 | 95.19
23 | CNC(=O)N1CC[C@H]2N(C)CC[C@@]2(C(=O)Nc2ccccc2)CC1 | 2.294
24 | O=C(c1ccnc(N2CCOC(C(F)(F)F)C2)c1)N1CCOCC1 (stereo not drawn) | 126.7

Row | SMILES | Percent Effect [%]
25 | Cc1cc2nc(C(C)C)cc(NCC(c3ccccn3)N(C)C)n2n1 (stereo not drawn) | 15.65
26 | CCN(Cc1ccoc1)C(=O)Nc1ccccc1CN1CCOCC1 | 2.801
27 | COc1cccc2ccc(N3CCC(O)(C(=O)O)CC3)nc12 | 85.02
28 | COCc1nc(CNC2CCSC2)no1 (stereo not drawn) | -14.23
29 | Cc1ccc(-c2nc(CNC3CCc4ncnn4C3)no2)cc1 (stereo not drawn) | 118.2
30 | N#CCCN(CC1CCCO1)C(=O)c1ccc2nonc2c1 (stereo not drawn) | 113
31 | COc1cc(C(=O)NCCc2ccc(OC)c(OC)c2)on1 | -10.92
32 | COc1ccc(OCC(=O)NS(=O)(=O)c2cc(C)ccc2C)cc1 | 6.123
33 | Cn1ccnc1CN1CCCN(C(=O)c2ccc(O)nc2)CC1 | 99.8
34 | CCc1nc(C)c(C(=O)NCCNc2ncccn2)s1 | -5.791
35 | Cc1ccn(Cc2nc(C(C)OCC(C)C)no2)c(=O)c1 (stereo not drawn) | 12.04
36 | CCc1nccn1C1CCCN(C(=O)c2csc(C3CC3)n2)C1 (stereo not drawn) | 96.06
37 | O=C1COC2(CCN(C(=O)c3cnccn3)CC2)CN1CC1CC1 | -3.882
38 | CC(=O)c1ccc(NC(=O)C(NC(=O)Nc2ccccc2)C(C)C)cc1 (stereo not drawn) | 128.1
39 | O=C(c1cccnc1O)N1CCCC2(C=Cc3ccccc3O2)CC1 (stereo not drawn) | 2.5
40 | CC(C)n1ccnc1C1CCCN(c2cncc(N(C)C)n2)C1 (stereo not drawn) | 9.354
41 | CCN(CC(=O)N(C)C)C(=O)c1ccc(-c2nc(C)cs2)cc1 | 133.8
42 | Cc1cccc2[nH]c(C3CCN(C(=O)c4c[nH]c(=O)[nH]c4=O)CC3)nc12 | -6.416
43 | CC(c1ccc(Cl)cc1)N1CCN(CCS(C)(=O)=O)CC1 (stereo not drawn) | 6.907
44 | COc1ccc2nnc(CCC(=O)Nc3nc4c(s3)CCCC4)n2n1 | 139.1
45 | CSc1ccc(NCc2csc(CS(C)(=O)=O)n2)cc1F | 19.87
46 | Cc1nc(C2CCCN2CCc2cccs2)no1 (stereo not drawn) | -9.357
47 | CS(=O)(=O)c1ccc(NC(=O)CSc2ccc3c(c2)CCC3)cn1 | 7.446
48 | Cc1nnsc1C(=O)NCc1cccnc1N(C)Cc1ccccc1 | -7.662

Row | SMILES | Percent Effect [%]
49 | COC(=O)COc1c(F)cc(Br)cc1C(C)=O | 110.5
50 | COc1ccccc1N1CCN(C(=O)CCn2ccc(C)n2)CC1 | 112.7
51 | CC(C)C(=O)NC1CCCN(C(=O)c2cc3ccccc3cc2O)C1 (stereo not drawn) | 101.9
52 | CC(C)N1CCc2ncn(C)c2C1C(=O)N1CCOCC1.O=C(O)C(F)(F)F (stereo not drawn) | -11.58
53 | CC(=O)N1N=C(COc2ccc(C)cc2)OC1c1ccc(N(C)C)cc1 (stereo not drawn) | 128.5
54 | Cc1cccc(OCCC(=O)NCC(C)(C)C(N)=O)c1 | -9.486
55 | CC(C)c1nc(CN(C)C2CCN(Cc3nc(C4CC4)no3)C2)no1 (stereo not drawn) | -21.22
56 | Cl.O=C(c1ccccc1F)N1CC2(CCNCC2)c2cc(Cl)ccc21 | 106.3
57 | Cc1nc2cc(=O)[nH]n2c(C)c1CNC(=O)C(C)Cc1ccccc1 (stereo not drawn) | -3.98
58 | CCN1Cc2ccccc2CC2(CCN(CC(=O)O)CC2)C1=O.O=C(O)C(F)(F)F | 108.1
59 | O=C1CSc2ccc(C(=O)N3CCCC(n4cccn4)C3)cc2N1 (stereo not drawn) | 11.58
60 | Cc1cnn(CC2CCCCN2Cc2nc(N)c3ccccc3n2)c1 (stereo not drawn) | -1.986
61 | CCC(=O)Nc1cccc(OCC(=O)N2CC=CC2C(C)C)c1 (stereo not drawn) | 89.02
62 | CC(NC(=O)c1ccoc1)C(=O)N(C)Cc1ccsc1 (stereo not drawn) | 8.82
63 | CC(NCc1cccc(C#N)c1)c1ccccn1.Cl (stereo not drawn) | -10.04
64 | CC(C)c1nccn1C1CCCN(C(=O)c2ccc3[nH]nnc3c2)C1 (stereo not drawn) | -9.073
65 | COc1ccc(CNC2CCN(CCc3ccncc3)CC2)cc1O | -10.08
66 | COc1cc2c(cc1OC)CN(C(=O)NC(C)c1nncn1C)CC2 (stereo not drawn) | -16.43
67 | Cc1nc(NC(=O)NCc2nc3cccc(C)c3n2C)oc1C | 43.9
68 | CC(C)CN1C(=O)C2(CCN(Cc3ccoc3)C2)c2ccccc21.O=C(O)C(F)(F)F (stereo not drawn) | 60.6
69 | CNc1cncc(C2CCCN2C(=O)CCn2ccnc2C(C)C)n1 (stereo not drawn) | 103
70 | Cc1n[nH]c(C)c1CCCN(C)Cc1c[nH]nc1-c1ccc(F)cc1 | -0.8434
71 | C[C@@H]1CN(S(=O)(=O)N2CCOCC2)C[C@@]1(O)C1CC1 | 13.89
72 | Cc1ccc(-n2nnc(CC(=O)N3CCSCC3)c2C)cc1 | 7.911

Row | SMILES | Percent Effect [%]
73 | COc1ccc2[nH]c(CNc3cc(C4CCNCC4)nc(C)n3)cc2c1 | -0.5265
74 | O=C(CCC(=O)N1CCOCC1c1ccccc1)c1cccs1 (stereo not drawn) | -0.4955
75 | O=C(c1cnn2cc(CCO)cnc12)N1CCOC(C(F)(F)F)C1 (stereo not drawn) | -0.009577
76 | CCCOc1cc(CNC(=O)Nc2cccnc2N2CCCC2)ccn1 | 3.924
77 | CN(Cc1cccnc1)C1COC2(CCN(Cc3nccs3)CC2)C1.O=C(O)C(F)(F)F.O=C(O)C(F)(F)F.O=C(O)C(F)(F)F (stereo not drawn) | 111.1
78 | CN(C)c1nc(N2CCCC2)nc2c1CCN(C(=O)c1ccoc1)CC2 | -4.722
79 | CN(CC(=O)Nc1cc(-n2nnnc2C2CC2)ccc1F)C1CCC1 | -0.6608
80 | COc1ccc(CNC(=O)Nc2cccnc2N2CCCC2)cc1O | 5.848
81 | CCC(=O)Nc1cccc(OCC(=O)N2C[C@H]3CC[C@H]2C3)c1 | 93.75
82 | Oc1ccc(-c2c(-c3ccccc3)ncn2C2CCNC2)cc1 (stereo not drawn) | 5.17
83 | CSc1cccc(CNC(=O)C2CC(=O)N(C3CC3)C2)c1 (stereo not drawn) | -14.89
84 | COCCN1CCc2ncc(CN(C)C)n2CC1 | -10.98
85 | COc1ccc(C)cc1CN1CCN(Cc2nccn2C)C(C)C1 (stereo not drawn) | -12.47
86 | COCC(=O)N1CC[C@@H]2CN(Cc3cccnc3)S(=O)(=O)[C@@H]2CC1 | 104.6
87 | CS(=O)(=O)N1CCCC12CCCN(S(=O)(=O)c1cccc(F)c1)C2 (stereo not drawn) | 85.55
88 | Cc1cc(C)c2nc(CN3CCC(CN)CC3)cc(O)c2c1 | -3.326
89 | CC(C#N)CN(C)Cc1ccc(Cl)c2cccnc12 (stereo not drawn) | -6.534
90 | Cc1c[nH]nc1C1CCN(C(=O)C2CCCC2)C1 (stereo not drawn) | 108.3
91 | COc1cc(C)ccc1OCC(=O)NS(=O)(=O)c1cc(F)ccc1F | 4.965
92 | Cc1cccc(NC(=O)c2cccc(OCc3nnnn3C)c2)n1 | 73.29
93 | CN(C)c1ccccc1C(=O)N1C[C@@H](CN2CCCCC2)[C@@H](CO)C1 | -1.886
